Where a name gives a salt, the structure may show the parent alone.
test system: primary human hepatic stellate cells (donor 1); assay: ACTA2 mRNA fold change vs DMSO (normalised to PSMB2); higher = more ACTA2 expression; settings: 48 h
Experimental: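 Secondary qRT-PCR screen in primary human HSCs (donor 1), 384-well plates, with compounds dispensed in quadruplicate and incubated for 48 h. Cells-to-CT lysates were used for multiplexed TaqMan qPCR of ACTA2 or COL1A1 with PSMB2 as reference. Fold changes versus DMSO come from a linear model (Ct_gene ~ Ct_PSMB2 + plate + chemical). A hit is defined as COL1A1 and ACTA2 FC <0.5 (FDR <0.05) with PSMB2 between 0.2 and 2.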

SMILES	ACTA2 mRNA fold change
C#CC1(O)CC[C@H]2[C@@H]3CCC4=CC(=O)CC[C@@H]4[C@H]3CC[C@@]21CC (stereo not given in full) [Norgestrel] (21.3333 µM)	0.714
CN1CCC(=C2c3ccccc3C=Cc3ccccc32)CC1 [Cyproheptadine] (33.3333 µM)	0.172
CC(C)c1ccc(C(=O)c2cccs2)c(SCCCCCCCCN(C)C)n1 (33.3333 µM)	0.846
Cc1cc(C(=O)Nc2cc(Nc3ccc4c(/C=C/c5ccccn5)n[nH]c4c3)ccc2F)n(C)n1 (33.3333 µM)	0.469
NS(=O)(=O)C#Cc1ccccc1 [Pifithrin->m] (33.3333 µM)	0.0598
CC#CCOC(=O)c1c(C)nc2sc3c(c2c1N)CCC(O)C3 (stereo not given) (33.3333 µM)	0.806
COc1ccc(NS(=O)(=O)c2sc3ccc(Cl)cc3c2C)cc1N1CCNCC1 (33.3333 µM)	0.0163
CC[C@@H]1C(=O)N(C)c2cnc(Nc3ccc(C(=O)NC4CCN(C)CC4)cc3OC)nc2N1C1CCCC1 (33.3333 µM)	0.158
CCOC(=O)C1=C(COCCN)NC(C)=C(C(=O)OC)C1c1ccccc1Cl (stereo not given) (33.3333 µM)	0.084
CN(C)CCC(c1ccc(Br)cc1)c1ccccn1 (stereo not given) [Brompheniramine maleate] (33.3333 µM)	1.25
O=C(Nc1cc(C(F)(F)F)cc(C(F)(F)F)c1)c1cc(Cl)ccc1O (33.3333 µM)	0.0138
CCc1cc2c(cc1CC)CC(NC[C@H](O)c1ccc(O)c3[nH]c(=O)ccc13)C2 [Indacaterol Maleate] (33.3333 µM)	0.0334
CNCCC(Oc1ccc(C(F)(F)F)cc1)c1ccccc1 (stereo not given) [Fluoxetine hydrochloride] (33.3333 µM)	0.0314
O=C1Nc2ccccc2/C1=C1/Nc2ccccc2C1=O [Indirubin] (63.5333 µM)	1.06
CN1CCC(CNc2ccc3ncc(-c4cccc(OC(F)(F)F)c4)n3n2)CC1 (6.66667 µM)	1.23
Clc1ccccc1CNCC1CCC(CNCc2ccccc2Cl)CC1 (stereo not given) (33.3333 µM)	0.0214
CNCCCC1c2ccccc2C=Cc2ccccc21 [Protryptyline hydrochloride] (22.2333 µM)	0.577
O=C1NC(=O)/C(=C/c2ccc(-c3ccc(F)cc3O)o2)S1 (33.3333 µM)	0.0492
CC(/C=C/C(=O)NO)=C\[C@@H](C)C(=O)c1ccc(N(C)C)cc1 [Trichostatin A] (3.33333 µM)	0.0381
CNC(=O)[C@@H](Cc1ccccc1)N(C)C(=O)[C@@H](Cc1ccc2ccccc2c1)N(C)C(=O)/C=C/CC(C)(C)N [Tabimorelin] (33.3333 µM)	0.46

SMILES	ACTA2 mRNA fold change
NC[C@@H]1O[C@H](C23CC4CC(CC(C4)C2)C3)Cc2c1ccc(O)c2O (33.3333 µM)	0.309
CSc1ccc2c(c1)C(N1CCN(C)CC1)Cc1ccccc1S2 (stereo not given) [Methiothepin maleate] (33.3333 µM)	0.00993
Cc1ccc(-c2ccc3c(ccc4sc5c(c43)NC[C@@H](C)NC5=O)n2)cn1 (33.3333 µM)	1.65
COc1ccccc1OCCNCC(O)COc1cccc2[nH]c3ccccc3c12 (stereo not given) [Carvedilol] (33.3333 µM)	0.0773
CN1CCC(NC(=O)c2cc(-c3c(O)cc(O)cc3Oc3ccc([N+](=O)[O-])cc3)on2)CC1 (33.3333 µM)	1.25
Cc1ccc(S(=O)(=O)/C=C/C#N)cc1 (33.3333 µM)	0.24
COC(=O)C[C@](O)(CCCC(C)(C)O)C(=O)O[C@@H]1C(OC)=C[C@]23CCCN2CCc2cc4c(cc2[C@H]13)OCO4 [Homoharringtonine] (33.3333 µM)	0.0673
CCN(CC)CCNC(=O)c1c(C)[nH]c(/C=C2\C(=O)Nc3ccc(F)cc32)c1C (6.66667 µM)	1.2
N=C(N)SCCc1ccc(OCc2ccc([N+](=O)[O-])cc2)cc1 [KB-R7943 mesylate] (33.3333 µM)	0.0804
COc1cc2ncn(-c3cc(OCc4ccccc4C(F)(F)F)c(C(N)=O)s3)c2cc1OC (33.3333 µM)	0.333
Cc1ccc(NC(=O)C(C)C)cc1C1CCN(Cc2ccc(Oc3ccc(F)c(F)c3)cc2)CC1 (33.3333 µM)	0.0197
Cc1cccc(Nc2nc(-c3ccncc3)cs2)c1 (11.1 µM)	1.07
COC(=O)N[C@H](C(=O)N1CCC[C@H]1c1ncc(-c2ccc(-c3ccc(-c4cnc([C@@H]5CCCN5C(=O)[C@@H](NC(=O)OC)C(C)C)[nH]4)cc3)cc2)[nH]1)C(C)C (33.3333 µM)	0.0331
CCN1CCC(n2cc(CNc3cc(Cl)c4ncc(C#N)c(Nc5ccc(F)c(Cl)c5)c4c3)nn2)CC1 (33.3333 µM)	0.0712
CCCCCCCCCCCCCCCCn1cc[n+](Cc2ccccc2)c1C (11.1 µM)	0.0378
C[C@@H]1CN(CCCn2c3ccccc3c3ccccc32)C[C@H](C)N1 [Rimcazole dihydrochloride] (33.3333 µM)	0.0478
CNCc1ccc(C)c(NC(=O)c2ccc(Nc3nc(-c4ccccc4)c4ccccc4n3)cc2)c1 (33.3333 µM)	0.0244
CCCCCCCCc1ccc(CCC(N)(CO)CO)cc1 [Fingolimod (FTY720) HCl] (11.1 µM)	0.301
c1ccc2c(NCCCCCCCNc3c4c(nc5ccccc35)CCCC4)c3c(nc2c1)CCCC3 [bis(7)-Tacrine] (3.33333 µM)	0.0296
CCCCc1oc2ccccc2c1C(=O)c1cc(I)c(OCCN(CC)CC)c(I)c1 (33.3333 µM)	0.0284
